Compound activity as filed in PubChem.
An excerpt weighted towards active compounds, which were near 8.7% of everything screened.
JMJD2A Tudor – inhibitors of human JMJD2A Tudor domain; AlphaScreen JMJD2A-Tudor / H3K4me3 peptide binding; O75164; Potency, µM (series often up to 114 µM), without a hit: top-dose activity change, negative = inhibition, actives largely listed as inhibitors; actives 4.4% (n = 390,000); AID 504339; note: % is set by controls: 0 for no effect and ±100 for the full control effect; nearly all actives have a fitted effect of over 50% in size
G9a inh – blocks human histone lysine methyltransferase G9a; Q96KQ7; G9a H3K9 monomethylation, AlphaScreen, 2 h; Potency, µM (series often up to 102 µM), inactives show top-dose activity, negative = inhibition, hits mostly inhibitors; actives 8.8% (n = 350,000); note: % is set by controls: 0 for no effect and ±100 for the full control effect; nearly all actives have a fitted effect of over 75% in size
Target sequence (Q96KQ7 913-1193 limits assumed): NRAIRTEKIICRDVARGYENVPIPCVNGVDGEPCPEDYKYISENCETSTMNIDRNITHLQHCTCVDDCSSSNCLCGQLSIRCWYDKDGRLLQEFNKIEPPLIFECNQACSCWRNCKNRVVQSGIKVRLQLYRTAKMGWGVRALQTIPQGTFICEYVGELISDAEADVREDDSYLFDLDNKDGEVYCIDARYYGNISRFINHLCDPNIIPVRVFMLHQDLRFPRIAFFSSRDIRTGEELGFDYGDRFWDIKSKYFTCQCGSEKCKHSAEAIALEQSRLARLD
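Chemiluminescent proximity detection of H3K9 monomethylation, read after 10 min bead incubation in the dark. Reaction: 20 nM G9a, 500 nM biotin-H3K9 peptide, 20 uM SAM cofactor, 2 h, room temperature, following 15 min enzyme-compound preincubation.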
Sfp PPTase inh – blocks B. subtilis Sfp PPTase activity; AID 1490; actives 3.5% (n = 310,000); Biochemical Sfp PPTase activity, qHTS; Potency, µM, for the others: largest response in the series, negative = inhibition, usual class: inhibitors; Q9F4F7;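 note: the enzyme is Sfp with the accession as filed and its product quenches rhodamine fluorescence; 0% = enzyme reaction without inhibitor and -100% = no enzyme wells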
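Fluorescence-quenching assay: 15 nM Sfp-PPTase preincubated 15 min at room temperature with compound, then 5 uM rhodamine-CoA and 12.5 uM BHQ-2-labelled YbbR peptide added. Fluorescence (ex 525/em 598 nm) read at start and after 30 min; difference gives rate.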
BAZ2B block – inhibitors of human BAZ2B bromodomain. Q9UIF8. AlphaScreen BAZ2B-H3K14Ac peptide displacement. AID 504333. actives 4.4% (n = 360,000). Potency, µM (series often up to 114 µM), without a hit: top-dose activity change, negative = inhibition, usual class: inhibitors; note: % is set by controls: 0 for no effect and ±100 for the full control effect; nearly all actives have a fitted effect of over 60% in size
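Protein-peptide AlphaScreen: BAZ2B 50 nM, b-H3K14Ac 50 nM, 1x PBS pH 7.4 + 0.01% Tween-20. Preincubation 30 min RT; cpd 30 min RT (top 110 uM); beads 20 min RT, light-protected.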
HP1b binding inh – inhibitors of HP1-beta chromodomain binding to methylated histone tails; AID 540317; P83916; Potency, µM (series often up to 114 µM), for the others: top-dose activity change, negative = inhibition, hits mostly inhibitors; AlphaScreen HP1-beta / biotin-H3K9me3 peptide binding; actives 0.56% (n = 390,000); note: nearly all actives have a fitted effect of over 70% in size
Target sequence (P83916 whole entry, looked up): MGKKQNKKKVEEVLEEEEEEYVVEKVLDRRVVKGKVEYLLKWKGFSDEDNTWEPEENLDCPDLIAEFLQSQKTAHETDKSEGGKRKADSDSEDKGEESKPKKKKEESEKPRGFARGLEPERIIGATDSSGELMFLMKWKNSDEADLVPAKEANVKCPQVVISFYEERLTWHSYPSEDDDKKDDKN
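HP1-beta protein (50 nM final) preincubated 30 min at room temperature with biotinylated H3(1-18)K9me3 peptide (50 nM) in PBS pH 7.4, 0.01% Tween-20, then compound added for 30 min. AlphaScreen streptavidin donor/nickel chelate acceptor beads (10 ug/mL final), 30 min dark, luminescence read.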
ALOX12 inh – blocks human arachidonate 12S-lipoxygenase. P18054. purified 12hLO, xylenol orange hydroperoxide absorbance. Potency, µM (highest dose often 108 µM), without a hit: top-dose activity change, negative = inhibition, usual class: inhibitors. actives 1.1% (n = 580,000). AID 1671190; note: % is set by controls: 0 for no effect and ±100 for the full control effect
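Purified human 12hLO (150 nM final) in 25 mM Hepes, 0.01% Triton X-100, pH 7.0 was preincubated 15 min at room temperature with compound. Then 40 uM arachidonic acid was added, 30 min. Hydroperoxide was read by Fe-XO absorbance ratio 573/405 nm.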
The depositor's hits bear a star; ? = inconclusive; / = no result given; ! = not active in a repeat; [ ] = remark or other dose. Calls come from the whole dose curve; as a rule, active = well fitted curve in the direction sought with a large enough effect; inconclusive = small, poorly fitted or top-dose-only effect, or another doubt; inactive = no such curve, though single readings can be large; an effect the other way counts as inactive or inconclusive. Potency is the fitted concentration of half-maximal effect.

SMILES	JMJD2A Tudor	G9a inh	Sfp PPTase inh	BAZ2B block	HP1b binding inh	ALOX12 inh
O=C(CNC(=O)c1cccs1)NCC(=O)OCC(=O)c1ccc([N+](=O)[O-])cc1	-4%	45µM*	?	/	-2%	-6%
O=C(NCc1ccc(F)cc1)[C@H]1CN2CCC1C[C@@H]2Cn1cc(CO)nn1 (stereo not given in full)	/	/	/	/	/	-15%[176 µM]
O=[N+]([O-])c1ccc(C(=Nc2ccccc2)N2CC2)cc1	?	/	/	/	?	8%
Cc1cc(OCc2nn[nH]n2)c2c3c(c(=O)oc2c1)CCC3	-27%	-26%	17%	6%	37%	-7%
COc1cc(C2SCC(=O)Nc3c2c(C)nn3C)ccc1OCc1ccccc1C (stereo not given)	/	/	/	/	/	-24%
O=c1[nH]c(=O)n(-c2cccc(F)c2)c(O)c1/C=C1\C=Nc2ccccc21	-1%	-12%	-10%	7%	33%	-14%
O=C(COc1ccc(Cl)cc1)NC1CN2CCC1CC2 (stereo not given)	3%	-11%[12.7 µM]	2%	-3%	31%	-1%
CCN(CC)CCCNC(=O)c1c(O)c2ccccc2n(Cc2ccccc2)c1=O	-30%	-22%[0.501 µM]	-8%	?	22%	?
CCOc1ccccc1NC(=O)c1cn(C)c2ccccc12	/	/	/	/	/	2%
Cc1cccc(-n2c(O)c(C)c(=O)[nH]c2=S)c1	-16%	/	13%	?	33%	45µM*
CN(CC(=O)Nc1cccc(F)c1)CC(=O)Nc1cccc(S(=O)(=O)N(C)c2ccccc2)c1	0.89µM*	/	/	/	40µM*	135%
CC(C)(C)c1ccc(-c2cn(C[C@H]3CC4CCN3C[C@@H]4C(=O)NC3CCCCC3)nn2)cc1 (stereo not given in full)	/	/	/	/	/	82%
COc1ccc(Oc2c(C)oc3cc(OCC(=O)N4CCN(C)CC4)ccc3c2=O)cc1	/	/	/	/	/	-61%
O=C1NC(=S)NC(=O)C1=Cc1cccn1-c1ccc(O)cc1	25µM*	7.1µM*	18µM*	-28%	?	?
COc1cc2c(cc1Oc1ccccc1)NC(=O)C21CCN(C(=O)c2ccnn2C)CC1	/	/	/	/	/	7%[176 µM]
Oc1cc2c(cc1O)[C@H]1c3ccccc3CN[C@H]1CC2	/	1.4µM*	40µM*	/	/	11µM*!
COc1ccccc1CNC(=O)[C@H]1CN2CC[C@H]1C[C@@H]2Cn1cc(-c2ccccc2)nn1	/	/	/	/	/	6%[176 µM]
O=C1NC(=S)NC(=O)C1Cc1ccccc1	89µM*	/	/	/	?	28µM*
CN1CCNc2cc(Nc3ccc(F)c(Cl)c3)ncc2C1	/	/	/	/	/	-16%[176 µM]
COc1ccc2c(c1)C1(CCN(C(=O)c3cccc(N(C)C)c3)C1)C(=O)N2C (stereo not given)	/	/	/	/	/	32%
C=CCNC(=O)C(C)OC(=O)c1cn(C)c2ccccc12 (stereo not given)	/	/	/	/	/	9%
COc1ccc(NC(=O)N2[C@H]3CC[C@@H]2c2cnc(-c4ccccc4)nc2C3)cc1OC	/	/	/	/	/	20%
Clc1cccc(Cl)c1CN1CCN(c2ccccc2)CC1	3.2µM*	25µM*	-26%	35µM*	?	?
CC1CCN(CC(=O)c2ccc3c(c2)OCCO3)CC1	5µM*	4.5µM*	?	/	?	?
O=C(c1ccco1)N1CCN(C(=O)c2ccc(COc3ccc(Cl)cc3Cl)o2)CC1	89µM*	/	/	/	-20%	-49%
SMILES	JMJD2A Tudor	G9a inh	Sfp PPTase inh	BAZ2B block	HP1b binding inh	ALOX12 inh
Cn1cc(/C=C(\C(=O)O)C(C(=O)O)=C2CCCCC2)c2ccccc21	?	32µM*	2%	?	-20%	-29%
Cc1c(C(=O)c2cccc3ccccc23)c2cccc3c2n1[C@H](CN1CCOCC1)CO3	56µM*	11µM*!	23%	/	-9%	?
S=c1nc(-c2ccccc2)n(-c2ccccc2)[nH]1	3.5µM*	2.8µM*	2%	-14%	-9%	45µM*
Cc1ncc2c(n1)C[C@@H]1CC[C@H]2N1C(=O)CCCc1ccccc1	/	/	/	/	/	36%
COc1ccc(/C=C2/C(=O)NC(=O)N(C3CCCCC3)C2=O)cc1CSc1ccccn1	/	?	56µM*	?	/	?
O=C(c1ccc(F)cc1)N1CCC(N2CCCCCC2)CC1	?	18µM*	?	50µM*	?	-2%
CC(C)NC(=O)N1C2CCC1CN(Cc1cccnc1)C2	/	/	/	/	/	6%[12.5 µM]
Cc1o[nH]c(=O)c1C[C@H](N)C(=O)O	/	/	79µM*!	/	/	?
Cc1nc2cc(F)ccc2n1C1CCN(Cc2nnnn2CCc2ccccc2)CC1	-35%[57.1 µM]	-16%[59 µM]	0%	56µM*	-6%	?
O=P1(N(CCCl)CCCl)NCCCO1 (stereo not given)	-26%	18µM*!	-9%	0%	24%	26%
O=C1NC(=O)N(c2ccccc2)C(=O)/C1=C/c1coc2ccc(O)cc2c1=O	?	-114%[59 µM]	50µM*	?	12%	45µM*
COc1ccc(NC(=O)N2[C@H]3CC[C@@H]2c2cnc(-c4ccc(F)cc4)nc2C3)c(OC)c1	/	/	/	/	/	7%
Cc1ccccc1-n1c(O)c(C(c2ccncc2)c2c(O)n(-c3ccccc3C)c(=O)[nH]c2=O)c(=O)[nH]c1=O	-11%	25µM*	-22%	?	22%	1%
COCC1CN(C2CCC2)CC12CCN(Cc1ccncc1)CC2 (stereo not given)	/	/	/	/	/	95%
